In PubChem BioAssay (Tox21):
Results filed as inconclusive are left out. Activity calls are given as the source filed them. Unless noted, calls come from the whole dose curve; as a rule, active = well fitted curve in the direction sought with a large enough effect in the repeat runs; inconclusive = weak or mixed curves; inactive = no such curve, though single readings can be large; an effect the other way counts as inactive or inconclusive.

How the values were obtained:
[1] = qHTS assay to test for compound auto fluorescence at 535 nm (green) in HEK293 cells (AID 720680)
[2] = qHTS assay to test for compound auto fluorescence at 460 nm (blue) in HEK293 cell free culture (AID 720681)
Summary of the method: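 Compounds were added to cell-free DMEM with 10% FBS and fluorescence read directly. The blue channel used 405 nm excitation and 460 nm emission, with triamterene as the reference fluorophore.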

[3] = qHTS assay to test for compound auto fluorescence at 535 nm (green) in HEK293 cell free culture (AID 720682)
Summary of the method: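 Measurement is a direct plate read of green fluorescence (485 nm in, 535 nm out) after compound addition to serum-supplemented DMEM lacking cells, with fluorescein used to express intensities.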

[4] = qHTS assay to test for compound auto fluorescence at 590 nm (red) in HEK293 cell free culture (AID 720683)
Summary of the method: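 Cell-free wells of DMEM with 10% FBS received compound, and intrinsic fluorescence was read at excitation/emission 540/590 nm. Values expressed as equivalence to Rose Bengal sodium.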

[5] = qHTS assay to test for compound auto fluorescence at 590 nm (red) in HepG2 cell free culture (AID 720684)
Summary of the method: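 Compound was pinned into wells holding MEM with 10% FBS and no cells, and red fluorescence was read at Ex/Em 540/590 nm. Signal is expressed as auto fluorescence equivalency relative to Rose Bengal sodium.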

[6] = qHTS assay to test for compound auto fluorescence at 460 nm (blue) in HepG2 cell free culture (AID 720685)
Summary of the method: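 Compound (23 nL) or DMSO pinned into cell-free MEM with 10% FBS; blue fluorescence read at 405/460 nm excitation/emission, expressed as auto-fluorescence equivalency to triamterene.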

[7] = qHTS assay to test for compound auto fluorescence at 535 nm (green) in HepG2 cell free culture (AID 720686)
[8] = qHTS assay to test for compound auto fluorescence at 460 nm (blue) in HepG2 cells (AID 720687)
Summary of the method: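 HepG2 cells in MEM with 10% FBS, attached overnight at 37 C, were exposed to compound or DMSO for 1 hr at 37 C, 5% CO2. Blue fluorescence was read at 405/460 nm, with triamterene as reference fluorophore.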

[9] = target: Glucocorticoid receptor (Homo sapiens) (UniProt P04150); experiment: qHTS assay to identify small molecule agonists of the glucocorticoid receptor (GR) signaling pathway (AID 720691; active = well fitted activation curve with a large enough effect in the signal ratio in the repeat runs, not every such curve was filed as active; the % refers to the signal ratio)
Summary of the method: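 GR-bla HeLa cells carrying a GRE-driven beta-lactamase reporter, exposed to compounds for 18 h at 37 C. Reporter activation read as fluorescence after 2 h with LiveBLAzer B/G FRET substrate at room temperature.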

[10] = target: Glucocorticoid receptor (Homo sapiens) (UniProt P04150); experiment: qHTS assay to identify small molecule antagonists of the glucocorticoid receptor (GR) signaling pathway (AID 720692; active = well fitted inhibition curve with a large enough effect in the signal ratio in the repeat runs, not every such curve was filed as active; the % refers to the signal ratio)
Summary of the method: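 GR-bla HeLa cells carrying a GRE-driven beta-lactamase reporter received compound after 4 h plating, then dexamethasone (5 nM final). After 18 h at 37C, the FRET substrate was loaded for 2 h at room temperature and fluorescence read.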

[11] = qHTS assay to identify small molecule antagonists of the glucocorticoid receptor (GR) signaling pathway - cell viability counter screen (AID 720693); note: nearly all actives have a fitted effect of over 55% in size
[12] = qHTS assay for identifying genotoxic compounds that show differential cytotoxicity against isogenic chicken DT40 cell lines with known DNA damage response pathways - wild type cell line (AID 743012); note: nearly all actives have a fitted effect of over 60% in size
Summary of the method: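 Wild-type DT40 cells (300/well) exposed to compounds for 40 hours at 37 C/5% CO2. Viability read by CellTiter-Glo luminescence after 30 min at room temperature.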

[13] = qHTS assay for identifying genotoxic compounds that show differential cytotoxicity against isogenic chicken DT40 cell lines with known DNA damage response pathways - Rev3 mutant cell line (AID 743014); note: nearly all actives have a fitted effect of over 55% in size
[14] = qHTS assay for identifying genotoxic compounds that show differential cytotoxicity against isogenic chicken DT40 cell lines with known DNA damage response pathways - Rad54/Ku70 mutant cell line (AID 743015); note: nearly all actives have a fitted effect of over 60% in size
[15] = qHTS assay to identify small molecule antagonists of the androgen receptor (AR) signaling pathway - cell viability counter screen (AID 743033; note: nearly all actives have a fitted effect of over 45% in size)
[16] = qHTS assay to identify small molecule antagonists of the androgen receptor (AR) signaling pathway using the MDA cell line - cell viability counter screen (AID 743041; note: nearly all actives have a fitted effect of over 45% in size)
Summary of the method: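 MDA-kb2 AR-luc cells (MMTV-luciferase, AR/GR responsive) treated with compounds plus R1881 agonist for 16 h at 37C. CellTiter-Fluor added at 15.5 h; fluorescence read after 30 min in the same wells.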

[17] = target: Androgen receptor (Homo sapiens) (UniProt P10275); experiment: qHTS assay to identify small molecule agonists of the androgen receptor (AR) signaling pathway (AID 743036; active = well fitted activation curve with a large enough effect in the signal ratio in the repeat runs, with a control signal flat, not every such curve was filed as active; the % refers to the signal ratio)
Summary of the method: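 Beta-lactamase under UAS control, stably integrated in HEK293 GripTite cells, reports receptor activation. After 16 h compound treatment, cells received FRET substrate for 2 h at room temperature before fluorescence reading.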

[18] = target: Androgen receptor (Homo sapiens) (UniProt P10275); experiment: qHTS assay to identify small molecule agonists of the androgen receptor (AR) signaling pathway using the MDA cell line (AID 743040; note: nearly all actives have a fitted effect of over 20% in size)
Summary of the method: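 MDA-kb2 breast carcinoma cells carrying MMTV-luciferase (responsive to AR and GR), plated 5 h then treated 16 h with compounds at 37C, 0% CO2. Read-out was ONE-Glo luminescence after 30 min at room temperature.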

[19] = target: Androgen receptor (Homo sapiens) (UniProt P10275); experiment: qHTS assay to identify small molecule antagonists of the androgen receptor (AR) signaling pathway using the MDA cell line (AID 743042; note: nearly all actives have a fitted effect of over 55% in size)
Summary of the method: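 MDA-kb2 breast carcinoma cells carrying MMTV-luciferase (AR/GR responsive) were co-treated with compounds and the agonist R1881 for 16 h at 37C. Inhibition read as ONE-Glo luminescence; CellTiter-Fluor fluorescence measured in parallel for cytotoxicity.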

[20] = target: Androgen receptor (Homo sapiens) (UniProt P10275); experiment: qHTS assay to identify small molecule antagonists of the androgen receptor (AR) signaling pathway (AID 743035; active = well fitted inhibition curve with a large enough effect in the signal ratio in the repeat runs, not every such curve was filed as active; the % refers to the signal ratio)
Summary of the method: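 HEK293 cells stably carrying UAS-beta-lactamase reporter, 2,000/well, given compounds plus R1881 agonist and incubated 16 h at 37C. LiveBLAzer B/G FRET substrate then added for 2 h at room temperature before fluorescence reading.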
% is set by controls: 0 for no effect and ±100 for the full control effect.

Glucocorticoid receptor (Homo sapiens), sequence (P04150 whole entry, looked up): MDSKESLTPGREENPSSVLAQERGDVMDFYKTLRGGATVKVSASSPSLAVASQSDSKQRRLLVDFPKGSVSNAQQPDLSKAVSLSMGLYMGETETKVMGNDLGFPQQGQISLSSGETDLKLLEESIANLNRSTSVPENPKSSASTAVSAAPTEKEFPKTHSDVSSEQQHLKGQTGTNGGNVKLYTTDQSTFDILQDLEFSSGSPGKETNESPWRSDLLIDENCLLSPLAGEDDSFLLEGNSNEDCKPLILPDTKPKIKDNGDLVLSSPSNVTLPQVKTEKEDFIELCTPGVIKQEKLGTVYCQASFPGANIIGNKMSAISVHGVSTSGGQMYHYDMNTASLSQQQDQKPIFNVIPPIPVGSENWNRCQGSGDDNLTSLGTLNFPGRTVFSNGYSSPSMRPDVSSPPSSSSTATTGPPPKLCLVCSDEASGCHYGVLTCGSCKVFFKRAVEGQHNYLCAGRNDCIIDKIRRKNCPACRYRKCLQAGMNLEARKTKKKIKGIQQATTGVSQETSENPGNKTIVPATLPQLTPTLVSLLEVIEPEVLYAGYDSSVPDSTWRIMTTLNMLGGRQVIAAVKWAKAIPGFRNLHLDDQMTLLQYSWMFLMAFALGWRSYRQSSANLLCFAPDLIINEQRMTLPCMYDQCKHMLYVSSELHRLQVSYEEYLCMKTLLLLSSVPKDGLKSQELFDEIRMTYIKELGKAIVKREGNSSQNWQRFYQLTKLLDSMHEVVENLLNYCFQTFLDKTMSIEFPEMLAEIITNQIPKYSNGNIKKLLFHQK
Androgen receptor (Homo sapiens), sequence (P10275 whole entry, looked up): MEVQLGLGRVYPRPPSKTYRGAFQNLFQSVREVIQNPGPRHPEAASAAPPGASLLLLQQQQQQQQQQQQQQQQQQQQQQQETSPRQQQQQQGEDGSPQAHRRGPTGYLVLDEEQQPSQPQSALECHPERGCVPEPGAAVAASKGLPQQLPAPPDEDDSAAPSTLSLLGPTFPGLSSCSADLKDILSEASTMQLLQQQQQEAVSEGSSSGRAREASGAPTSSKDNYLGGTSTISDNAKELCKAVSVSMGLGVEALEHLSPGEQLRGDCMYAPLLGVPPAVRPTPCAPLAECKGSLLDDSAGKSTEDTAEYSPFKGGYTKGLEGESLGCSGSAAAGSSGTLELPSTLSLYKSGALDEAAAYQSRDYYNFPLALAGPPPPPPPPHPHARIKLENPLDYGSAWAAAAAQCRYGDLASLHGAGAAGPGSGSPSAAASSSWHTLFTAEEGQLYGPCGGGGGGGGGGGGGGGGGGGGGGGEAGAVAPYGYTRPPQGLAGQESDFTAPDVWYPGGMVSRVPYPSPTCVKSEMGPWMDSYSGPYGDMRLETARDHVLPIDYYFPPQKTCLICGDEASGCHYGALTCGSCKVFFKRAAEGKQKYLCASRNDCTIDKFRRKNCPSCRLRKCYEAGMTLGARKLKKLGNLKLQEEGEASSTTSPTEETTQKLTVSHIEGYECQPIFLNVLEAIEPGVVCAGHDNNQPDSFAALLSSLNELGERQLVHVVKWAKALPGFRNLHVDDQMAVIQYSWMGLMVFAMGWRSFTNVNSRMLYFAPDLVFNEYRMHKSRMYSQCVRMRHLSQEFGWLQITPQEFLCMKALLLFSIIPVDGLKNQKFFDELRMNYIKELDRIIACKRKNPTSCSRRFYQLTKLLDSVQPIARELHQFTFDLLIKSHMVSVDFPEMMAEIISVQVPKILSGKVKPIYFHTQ

C[N+]1(C)[C@@H]2CC(OC(=O)[C@H](CO)c3ccccc3)C[C@H]1[C@@H]1O[C@@H]12 (stereo partly drawn)
inactive: outcome [1] | outcome [2] | outcome [3] | outcome [4] | outcome [5] | outcome [6] | outcome [7] | outcome [8] | Potency [9] | Potency [10] | outcome [11] | Potency [12] | Potency [13] | Potency [14] | outcome [15] | Potency [16]

O=C(O)CCSCCC(=O)O
inactive: outcome [1] | outcome [2] | outcome [3] | outcome [4] | outcome [5] | outcome [6] | outcome [7] | outcome [8] | Potency [9] | Potency [10] | outcome [11] | Potency [12] | Potency [13] | Potency [14] | outcome [15] | outcome [17] | Potency [18] | Potency [16] | outcome [19]

CCOC(=O)COC(=O)c1ccccc1C(=O)OCC
inactive: outcome [1] | outcome [2] | outcome [3] | outcome [4] | outcome [5] | outcome [6] | outcome [7] | outcome [8] | Potency [9] | Potency [10] | outcome [11] | Potency [12] | Potency [13] | Potency [14] | outcome [15] | Potency [16]

CCCCCCCCCCCCCCCCCCO
inactive: outcome [1] | outcome [2] | outcome [3] | outcome [4] | outcome [5] | outcome [6] | outcome [7] | outcome [8] | Potency [9] | Potency [10] | outcome [11] | Potency [12] | Potency [13] | Potency [14] | outcome [15] | Potency [16]

CC1=CCC(O)(C(C)C)CC1 (stereo not drawn)
inactive: outcome [1] | outcome [2] | outcome [3] | outcome [4] | outcome [5] | outcome [6] | outcome [7] | outcome [8] | Potency [9] | Potency [10] | outcome [11] | Potency [12] | Potency [13] | Potency [14] | outcome [15] | Potency [16]

Cc1cc(C)c(N=Nc2c(O)c(S(=O)(=O)O)cc3cc(S(=O)(=O)O)ccc23)cc1C
inactive: fluorescence, % of fluorescein [1] -0.0092% [at 9.17 µM] | fluorescence, % of fluorescent control [2] -0.0769% [at 9.17 µM] | activity change [3] 0.0216% [at 9.17 µM] | fluorescence, % of fluorescent control [4] 0.0378% [at 9.17 µM] | fluorescence, % of Rose Bengal [5] 0.0175% [at 9.17 µM] | fluorescence, % of fluorescent control [6] -0.11% [at 9.17 µM] | fluorescence, % of fluorescein control [7] -0.0747% [at 9.17 µM] | fluorescence, % of fluorescent control [8] -0.0207% [at 9.17 µM] | activation [9] -1.47% [at 6.9 µM] | activity change, negative = inhibition [10] 0.597% [at 7.04 µM] | viability change, negative = cytotoxic [11] -0.62% [at 7.04 µM] | activity change, negative = cytotoxicity [12] -7.67% [at 8.52 µM] | activity, negative = cytotoxicity [13] 0.342% [at 8.53 µM] | activity change, negative = cytotoxicity [14] 1.01% [at 8.55 µM] | activity change, negative = cytotoxicity [15] -2% [at 7.04 µM] | viability change, negative = cytotoxic [16] -1.15% [at 8.47 µM]

O=C1CCCCCCCCCCCCCCO1
inactive: outcome [1] | outcome [2] | outcome [3] | outcome [4] | outcome [5] | outcome [6] | outcome [7] | outcome [8] | Potency [9] | Potency [10] | outcome [11] | Potency [12] | Potency [13] | Potency [14] | outcome [15] | Potency [16]

CC[N+](CC)(CC)CCOc1cccc(OCC[N+](CC)(CC)CC)c1OCC[N+](CC)(CC)CC
inactive: outcome [1] | outcome [2] | outcome [3] | outcome [4] | outcome [5] | outcome [6] | outcome [7] | outcome [8] | Potency [9] | Potency [10] | outcome [11] | Potency [12] | Potency [13] | Potency [14] | outcome [15] | Potency [20] | Potency [18] | Potency [16] | outcome [19]

O=C(CO)[C@@H](O)[C@H](O)[C@@H](O)CO
inactive: outcome [1] | outcome [2] | outcome [3] | outcome [4] | outcome [5] | outcome [6] | outcome [7] | outcome [8] | Potency [9] | Potency [10] | outcome [11] | Potency [12] | Potency [13] | Potency [14] | outcome [15] | Potency [16]

C1CCC2=NCCCN2CC1
inactive: outcome [1] | outcome [2] | outcome [3] | outcome [4] | outcome [5] | outcome [6] | outcome [7] | outcome [8] | Potency [9] | Potency [10] | outcome [11] | Potency [12] | Potency [13] | Potency [14] | outcome [15] | Potency [16]

CC(COc1ccccc1)NN (stereo not drawn)
inactive: outcome [1] | outcome [2] | outcome [3] | outcome [4] | outcome [5] | outcome [6] | outcome [7] | outcome [8] | Potency [9] | Potency [10] | outcome [11] | Potency [12] | Potency [13] | Potency [14] | outcome [15] | Potency [16]

CC(=O)c1ccc2ccccc2c1
inactive: outcome [1] | outcome [2] | outcome [3] | outcome [4] | outcome [5] | outcome [6] | outcome [7] | outcome [8] | Potency [9] | Potency [10] | outcome [11] | Potency [12] | Potency [14] | outcome [15] | Potency [16]

CCCCc1nc(Cl)c(CO)n1Cc1ccc(-c2ccccc2-c2nn[nH]n2)cc1
inactive: outcome [1] | outcome [2] | outcome [3] | outcome [4] | outcome [5] | outcome [6] | outcome [7] | outcome [8] | Potency [9] | Potency [10] | outcome [11] | Potency [12] | Potency [13] | Potency [14] | Potency [16]

CCCCN1C=CN(C)C1
inactive: fluorescence, % of fluorescein [1] -0.0653% [at 18.6 µM] | fluorescence, % of fluorescent control [2] -0.116% [at 18.6 µM] | activity change [3] 0.0078% [at 18.6 µM] | fluorescence, % of fluorescent control [4] 0.0298% [at 18.6 µM] | fluorescence, % of Rose Bengal [5] 0.057% [at 18.6 µM] | fluorescence, % of fluorescent control [6] -0.0433% [at 18.6 µM] | fluorescence, % of fluorescein control [7] -0.069% [at 18.6 µM] | fluorescence, % of fluorescent control [8] 0.0295% [at 18.6 µM] | Potency [9] | Potency [10] | outcome [11] | Potency [12] | Potency [13] | Potency [14] | outcome [15] | Potency [16]
